From PubChem
Shown are actives, neighbours in structure and some others; about 6.5% of the full set was active somewhere.
FMDV inh: foot and mouth disease virus antiviral activity; FMDV antiviral cell-based qHTS; Potency, µM (titrated, usually from 57.9 µM), without a hit: at the highest dose activity change, negative = inhibition, actives largely listed as inhibitors; 410,000 tested, 1.2% active; calls by dose curve; tested in HEK293T cells; also: read-out not given here; potency is read from the fitted curve at half-maximal effect; nearly all actives have a fitted effect of over 45% in size
LASV entry inh: Lassa virus entry inhibition; Lassa virus pseudotype entry inhibition, cell reporter; Potency, µM (doses to about 37.9 µM), for the others: top-dose activity change, negative = inhibition, usual class: inhibitors; 300,000 tested, 1.2% active; calls by dose curve; tested in HEK293 cells; also: potency is read from the fitted curve at half-maximal effect; nearly all actives have a fitted effect of over 50% in size
HCMV inh: inhibitors of human cytomegalovirus | HFF cells, HCMV-luciferase reporter, 72 h; hits give low values | activity change, negative = inhibition, % at 57.5 µM | 410,000 tested, 4.5% active; in the data active = activity change below about -60%; inconclusive = no clear call, values can overlap the other calls; inactive = above about -39%
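Two-dose cell screen: HFF monolayers treated with compounds and infected with luciferase-expressing HCMV at 1 PFU/cell, 72 h at 37C, then lysed for luciferase measurement.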
VACV Venus inh: vaccinia inhibition (Venus reporter); Potency, µM (series often up to 36.5 µM), without a hit: at the highest dose activity change, negative = inhibition, actives largely listed as inhibitors; Vaccinia virus Venus reporter expression, fluorescence; 330,000 tested, 0.46% active; calls by dose curve; tested in A549 cells; also: potency is read from the fitted curve at half-maximal effect; nearly all actives have a fitted effect of over 30% in size
MARV entry inh: blocks Marburg virus binding to or entry into cells | Marburg virus pseudotyped entry inhibition, cell reporter | Potency, µM (doses to about 37.8 µM), without a hit: at the highest dose activity change, negative = inhibition, most hits filed as inhibitors | 300,000 tested, 1.8% active; calls by dose curve; tested in HEK293 cells; also: potency is read from the fitted curve at half-maximal effect
VACV mCherry inh: inhibitors of vaccinia virus infection (mCherry reporter signal). Vaccinia virus mCherry reporter infection, fluorescence. Potency, µM (doses to about 36.5 µM), for the others: at the top dose activity change, negative = inhibition, hits mostly inhibitors. 310,000 tested, 0.63% active. AID 720579; calls by dose curve; tested in A549 cells; also: potency is read from the fitted curve at half-maximal effect; nearly all actives have a fitted effect of over 35% in size
* marks the source's active call; other numbers are inactive results; [ ] = another dose, or the depositor's remark. % is scaled to controls: 0 for no effect and ±100 for the full control effect.

`COc1ccc(C(=S)N2CCOCC2)cc1OC(=O)c1ccc([N+](=O)[O-])cc1[N+](=O)[O-]` gave FMDV inh 5%, HCMV inh 112, VACV Venus inh -28%, MARV entry inh inconclusive and VACV mCherry inh inconclusive.
For Cc1cccc(-n2ccnc2SCC(=O)Nc2cccc3ccccc23)c1 the results were FMDV inh 0%, LASV entry inh 4%[46.1 µM], HCMV inh -23, VACV Venus inh -4% and VACV mCherry inh -4%.
`Cc1ccc(NC(=O)c2cnn3c2NC(c2ccccc2)=CC3c2ccccc2)cc1` (centres undefined) gave FMDV inh -18%, LASV entry inh -15%[46.1 µM], HCMV inh inconclusive, VACV Venus inh -10% and VACV mCherry inh -21%.
For C#CCOCCOCCOCCNc1nc(N2CCN(C(=O)CCCCCCCCCCNC(=O)[C@H](CCCCN)n3cc(CCCC(=O)O)nn3)CC2)nc(N2CCN(C(=O)CCCCCCCCCCNC(=O)[C@H](CCCN=C(N)N)n3cc(C[C@@H](C)CC)nn3)CC2)n1 the results were FMDV inh inconclusive, VACV Venus inh 11µM* and VACV mCherry inh inconclusive.
For COc1ccc(NC(=O)N2c3ccc(OC)cc3[C@@H](NCc3cnc[nH]3)[C@H](C)[C@H]2c2ccccc2)cc1 the results were HCMV inh 32.
For O=C(C1CCC(C(=O)N2CCCCC2)CC1)N1CCCCC1 (centres undefined) the results were FMDV inh -27%, LASV entry inh -4%, HCMV inh -61*, VACV Venus inh -35% and MARV entry inh inconclusive.
For CCOC(=O)N1CCN(Cc2nc3cc(NC(=O)c4ccc(OC)cc4)ccc3n2C(C)C)CC1 the results were FMDV inh 0%, LASV entry inh inconclusive, HCMV inh -36, VACV Venus inh inconclusive, MARV entry inh inconclusive and VACV mCherry inh inconclusive.
Screening CC(Nc1cc(C)cc(C)c1)=[N+](C)CCNS(=O)(=O)c1ccc(Cl)cc1 returned FMDV inh -23%, LASV entry inh -12%[46.1 µM], HCMV inh 12, VACV Venus inh -12%, MARV entry inh 10µM* and VACV mCherry inh inconclusive.
Screening Nc1ccccc1/C=C/c1ccnc2ccccc12 returned VACV Venus inh inconclusive and VACV mCherry inh -29%.
`COc1ccc(S(=O)(=O)N2CCN=C2SCc2cccc(C)c2)cc1` gave FMDV inh inconclusive, LASV entry inh inconclusive, HCMV inh -75*, VACV Venus inh -14%, MARV entry inh inconclusive and VACV mCherry inh 0%.
`CCCCNC(=O)c1cccc2c(=O)c(C)c(-c3ccccc3)oc12` gave FMDV inh 0%, LASV entry inh inconclusive, HCMV inh -68*, VACV Venus inh -18%, MARV entry inh -23% and VACV mCherry inh inactive.
Screening COc1ccc(-c2cnc3c(NC(C)=O)cc(-c4ccc(S(C)(=O)=O)cc4)cn23)cc1OC returned FMDV inh -9%, HCMV inh -2, VACV Venus inh inconclusive and VACV mCherry inh inconclusive.
For O=C(O)c1ccc(Nc2cc(Cl)c3nonc3c2[N+](=O)[O-])cc1 the results were FMDV inh 40µM*, LASV entry inh 12%, HCMV inh 3, VACV Venus inh -3%, MARV entry inh 29%[46.1 µM] and VACV mCherry inh -2%.
`CC(NC(=O)CSc1nc(-c2cccc(Cl)c2)nc2cc(=O)[nH]n12)c1nc2ccccc2n1C` (centres undefined) gave FMDV inh -19%, LASV entry inh -5%[46.1 µM], HCMV inh 10, VACV Venus inh -1% and VACV mCherry inh -1%.
CCc1nnc(NC(=O)CSc2nc3c([nH]c4ccccc43)c(=O)n2-c2ccc(Cl)cc2)s1 was read as FMDV inh -8%, LASV entry inh 7.9µM*, HCMV inh -9, VACV Venus inh -17% and VACV mCherry inh -15%.
Screening COc1cccc(Cn2c(NCc3ccco3)nc3c2c(=O)n(C)c(=O)n3C)c1 returned FMDV inh inconclusive, LASV entry inh inconclusive, HCMV inh -98* and MARV entry inh inconclusive.
Screening CCOCCCNC(=O)c1cc(=O)[nH]c2ccc(S(=O)(=O)N3CCCC3)cc12 returned FMDV inh -14%, LASV entry inh 1%[46.1 µM], HCMV inh -19, VACV Venus inh -1%, MARV entry inh inconclusive and VACV mCherry inh 2%.
Screening Cc1cc2cc(CNC(=S)NC3CCCCC3)ccc2[nH]1 returned FMDV inh 11%, LASV entry inh inconclusive, HCMV inh -63* and MARV entry inh -14%.
Screening COc1ccccc1-c1nc(NCc2cccnc2)c2ccccc2n1 returned FMDV inh -9%.
Screening Cc1c(C(=O)C(=O)NCCC2=CCCCC2)c2ccccc2n1C returned FMDV inh 20%, LASV entry inh 12%, HCMV inh -62*, VACV Venus inh -9%, MARV entry inh 4% and VACV mCherry inh -12%.
For CCc1ccc(NC(=O)CSc2nc(NS(=O)(=O)c3ccccc3)cc(=O)[nH]2)cc1 the results were FMDV inh -2%, LASV entry inh inconclusive, HCMV inh 29, VACV Venus inh -3%, MARV entry inh 3.2µM* and VACV mCherry inh 8.9µM*.
`CCCNC(=O)c1ccc2c(=O)c(O)c(-c3ccc(C)cc3)[nH]c2c1` gave FMDV inh -23%, HCMV inh -30, VACV Venus inh inconclusive and VACV mCherry inh 13µM*.
Cc1ccc(N2C(=O)CC(NNC(=O)c3cccc(S(=O)(=O)N4CCCC4)c3)C2=O)cc1 (centres undefined) was read as FMDV inh -13%, LASV entry inh inconclusive, HCMV inh 16, VACV Venus inh -22%, MARV entry inh inconclusive and VACV mCherry inh inactive.
`COc1ccc(-c2noc(N3CCC(C(=O)N4CCN(c5ccccc5OC)CC4)CC3)n2)cc1` gave FMDV inh 0%, LASV entry inh inconclusive, HCMV inh -77*, VACV Venus inh -18%[7.34 µM] and VACV mCherry inh -3%[7.34 µM].
For O=C(c1cc(COc2ccc(F)c(F)c2)on1)N1CCN(C2CCCCC2)C(=O)C1 the results were FMDV inh 1% and HCMV inh 34.
Screening Cc1cccnc1Nc1nc(-c2ccccc2)cs1 returned FMDV inh 8% and HCMV inh 185.
Screening COc1ccc(C[C@H]2CN3C(=NC[C@@H]3Cc3ccccc3)N2CCNC(=O)c2ccc(C)c(Br)c2)cc1 returned FMDV inh inconclusive, VACV Venus inh 13µM* and VACV mCherry inh inconclusive.
O=C(Nc1cc(Cl)ccc1-n1cncn1)c1ccc(Br)o1 was read as FMDV inh -1%, LASV entry inh 0%, HCMV inh 12, VACV Venus inh -12%, MARV entry inh inconclusive and VACV mCherry inh -16%.
Screening NS(=O)(=O)c1ccc(CNC(=S)Nc2ccc(Cl)c(Cl)c2)cc1 returned FMDV inh -7%, LASV entry inh 13%[46.1 µM], HCMV inh -74*, VACV Venus inh -13%, MARV entry inh inconclusive and VACV mCherry inh inactive.
CN1CCN(C(=O)CCn2c(=O)c3cccn3c3cccnc32)CC1 was read as FMDV inh -5%, LASV entry inh 17%[46.1 µM], HCMV inh active, VACV Venus inh -7%, MARV entry inh 15%[46.1 µM] and VACV mCherry inh -7%.
